DT40 TDP1 no CPT: qHTS for Inhibitors of human tyrosyl-DNA phosphodiesterase 1 (TDP1): qHTS in cells in absence of CPT; DT40 Tdp1-/- hTDP1 cells, no CPT, ATP luminescence, 48 h; hit rate 15% among 420,000; AID 686978, 2013; Potency, µM (doses to about 46.2 µM), without a hit: at the top dose activity change, negative = growth inhibition, hits mostly inhibitors; further: on the % scale 0 is the no-effect control and ±100 the full control effect; nearly all actives have a fitted effect of over 55% in size
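Readout: luminescence from CellTiter-Glo after 30 min in the dark at RT. Cells: DT40 Tdp1-/- with stable hTDP1, 400/well. Exposure: compounds alone, ≥48 hr, 37 °C.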
ATXN2 expr inh: ATXN2 expression inhibition. HEK-293 ATXN2-luciferase reporter, luminescence, 24 h. hit rate 0.72% among 360,000. AID 1745845. Potency, µM (doses to about 57 µM), inactives show at the top dose activity change, negative = inhibition, actives largely listed as inhibitors; further: on the % scale 0 is the no-effect control and ±100 the full control effect; nearly all actives have a fitted effect of over 55% in size
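ATXN2-luciferase reporter cells (luciferase flanked by upstream and downstream ATXN2 gene portions) were treated 24 h at 37 °C with compounds at up to 57 uM. SteadyGlo luminescence gave expression; GF-AFC fluorescence gave viability.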
TGFb SMAD3 inh: inhibitors of TGF-b signaling; HepG2 CAGA-GFP TGF-b/SMAD3 reporter, GFP fluorescence, 18 h; TGF-beta stimulated, 500 pg/mL final; Potency, µM (titrated, usually from 46.1 µM), for the others: at the highest dose activity, negative = inhibition, actives largely listed as inhibitors; hit rate 1.2% among 410,000; further: on the % scale 0 is the no-effect control and ±100 the full control effect; nearly all actives have a fitted effect of over 65% in size
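First, reporter cells (HEPG2 CAGA-GFP) rested 2 h at 37 degrees C. Next, compounds were pinned in and TGF-beta added to 500 pg/mL final. After 18 h, GFP was imaged per cell and summed per well.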
ATXN viability: viability counter-screen for ATXN expression inhibitors; hit rate 0.49% among 400,000; S2 cells (HEK-293 line with an ATXN2-luciferase reporter) viability, CellTiter-Fluor protease fluorescence, 24 h; Potency, µM (doses to about 56.7 µM), usual class: cytotoxic; further: nearly all actives have a fitted effect of over 40% in size
TDP1 cell CPT: growth inhibition of DT40 Tdp1-/-;hTDP1 cells with camptothecin (screen for TDP1 inhibitors); chicken DT40 Tdp1-/-;hTDP1 cells + 20 nM CPT, ATP luminescence, 48 h; Potency, µM (top dose mostly 46.2 µM), inactives show at the top dose activity change, negative = growth inhibition, hits mostly inhibitors; hit rate 12% among 420,000; AID 686979; further: on the % scale 0 is the no-effect control and ±100 the full control effect; nearly all actives have a fitted effect of over 55% in size
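Cell growth measured by CellTiter-Glo luminescence after a minimum 48 h, 37 C compound exposure with 20 nM CPT in Tdp1-knockout DT40 cells stably expressing hTDP1, seeded 400/well; qHTS titration format.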
HepG2 tox-1: HepG2 cytotoxicity, counter-screen for TGF-b inhibitors; hit rate 0.76% among 410,000; AID 588856; HepG2 CAGA-GFP viability, ATP luminescence, 18 h; Potency, µM (series often up to 46.1 µM), without a hit: top-dose activity change, negative = cytotoxicity, usual class: cytotoxic
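CellTiter-Glo luminescence gave cytotoxicity after 18 hours at 37 degrees C. The cells were HepG2 CAGA-GFP in 1% FBS DMEM, stimulated with 500 pg/mL TGF-beta after compound addition. %Activity was normalised to no-cell wells (complete cell-killing) and DMSO (no toxicity), and curves were fitted and classified.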
TGFb CAGA inh: TGF-b pathway inhibition, cherry-pick retest; hit rate 63% among 1,600; HepG2 CAGA-GFP TGF-b reporter, GFP fluorescence, 18 h; cells stimulated with TGF-beta, 500 pg/mL; Potency, µM (top dose mostly 46.1 µM), inactives show at the top dose activity, negative = inhibition, hits mostly inhibitors; shares compounds with TGFb SMAD3 inh; further: on the % scale 0 is the no-effect control and ±100 the full control effect; nearly all actives have a fitted effect of over 65% in size
HepG2 tox-2: HepG2 cytotoxicity, TGF-b inhibitor counterscreen; shares compounds with TGFb SMAD3 inh; AID 720535; hit rate 27% among 1,600; Potency, µM (highest dose often 46.1 µM), for the others: top-dose activity, negative = cytotoxicity, hits mostly inhibitors; HepG2 CAGA-GFP viability, ATP luminescence, 18 h; cells stimulated with TGF-beta, 500 pg/mL; further: on the % scale 0 is the no-effect control and ±100 the full control effect; nearly all actives have a fitted effect of over 70% in size
TGFb CCL64 inh: blocks TGF-b signaling in CCL64 reporter cells; shares compounds with TGFb SMAD3 inh; CCL64 CAGA-GFP reporter, TGF-b stimulated, GFP fluorescence, 18 h; Potency, µM (top dose mostly 46.1 µM), for the others: at the highest dose activity, negative = inhibition, hits mostly inhibitors; hit rate 41% among 1,600; further: nearly all actives have a fitted effect of over 65% in size
COP TGFb inh: blocks TGF-b signaling in HepG2 COP reporter; Potency, µM (highest dose often 46.1 µM), for the others: at the top dose activity, negative = inhibition, usual class: inhibitors; hit rate 3% among 1,600; HepG2 COP-GFP TGF-b reporter, GFP fluorescence, 18 h; cells stimulated by added recombinant TGF-beta; shares compounds with TGFb SMAD3 inh; further: nearly all actives have a fitted effect of over 70% in size
Starred values were filed as active, the others as inactive; i = inactive; ? = inconclusive; · = not tested or not shown. Most compounds without a hit are left out; they make up all but 17% or so of the library. The call rests on the fitted dose curve; in most records, active means well fitted curve in the direction sought with a large enough effect; inconclusive means small, poorly fitted or top-dose-only effect, or another doubt; inactive means no such curve, though single readings can be large; an effect the other way counts as inactive or inconclusive. Potency means the concentration at half of the fitted maximal effect.

SMILES | DT40 TDP1 no CPT | ATXN2 expr inh | TGFb SMAD3 inh | ATXN viability | TDP1 cell CPT | HepG2 tox-1 | TGFb CAGA inh | HepG2 tox-2 | TGFb CCL64 inh | COP TGFb inh
Cc1cccc(NP(C)(=O)c2nc3c(s2)CCCC3)c1 (configuration not stated) | -26.1% | 2.5% | 12.9% | ? | -2.4% | -12.1% | · | · | · | ·
CC1CCC/C=C/C2CC(O)CC2C(O)/C=C/C(=O)O1 (configuration not stated) | 0.366µM* | ? | 0.112µM* | ? | 0.291µM* | -38.6% | 0.0651µM* | ? | ? | 66.7%
COC(=O)COc1cc(Cl)c(Cl)cc1Cl | 4.7% | · | · | · | 16.6% | · | · | · | · | ·
COc1ccc2[nH]c3c(c2c1)CCN1C(=O)C(CC(=O)NCc2cccc(C(F)(F)F)c2)C[C@H](C(=O)N2CCCCC2)[C@@]31C (some centres not stated) | 8.2µM* | 0.0% | 10µM* | ? | 10.3µM* | 2.2% | 8.2µM* | -17.0% | 4.61µM* | 3.0%
CCCN1CCc2cccc3c2[C@H]1Cc1ccc(O)c(O)c1-3 | ? | ? | ? | · | -84.8% | -25.6% | · | · | · | ·
CNc1ccc2oc(C[C@H]3O[C@@]4(CC[C@H]3C)O[C@H]([C@H](C)C(=O)c3ccc[nH]3)[C@H](C)C[C@H]4C)nc2c1C(=O)O | 0.184µM* | 8.91µM* | 5.01µM* | 7.08µM* | 0.0259µM* | 7.08µM* | 2.06µM* | 1.46µM* | 1.03µM* | 6.51µM*
CN(C(=O)Oc1cccc2cccnc12)c1ccccc1 | -7.0% | 4.3% | 2.7% | i | 0.3% | 0.9% | · | · | · | ·
C=Cc1cc(OC)c2c(c1)c(=O)oc1c2cc(OC)c2c(O)ccc(C3OC(C)C(O)C(C)(O)C3O)c21 (configuration not stated) | 0.206µM* | 1.68µM* | 1.41µM* | i | 0.164µM* | 24.4% | 0.92µM* | 1.16µM* | 2.06µM* | 6.8%
CC(C)c1oc(=O)cc2c1[C@@H](O)[C@H]1OC(=O)[C@@]3(C)C[C@@H](O)[C@@H](O)[C@@]2(C)C13 (some centres not stated) | 1.84µM* | ? | 8.91µM* | ? | 2.06µM* | -24.6% | 2.91µM* | ? | 5.17µM* | 15.6%
O=C(c1cn(Cc2ccccc2F)c2ncccc12)C(F)(F)F | -24.5% | -3.5% | ? | i | -1.6% | -4.0% | ? | -8.5% | -0.4% | -1.2%
